Experimental findings from ChEMBL document CHEMBL1961873, “Compounds: GSK PKIS; Assays: Nanosyn kinase panel” (2012) are described below.

In assay [1] the target is T1, Mitogen-activated protein kinase 12 (Homo sapiens) (UniProt P53778).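 Note: values are averaged p38gamma kinase inhibition readings, compounds tested at 1 µM.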
T1 sequence (whole entry): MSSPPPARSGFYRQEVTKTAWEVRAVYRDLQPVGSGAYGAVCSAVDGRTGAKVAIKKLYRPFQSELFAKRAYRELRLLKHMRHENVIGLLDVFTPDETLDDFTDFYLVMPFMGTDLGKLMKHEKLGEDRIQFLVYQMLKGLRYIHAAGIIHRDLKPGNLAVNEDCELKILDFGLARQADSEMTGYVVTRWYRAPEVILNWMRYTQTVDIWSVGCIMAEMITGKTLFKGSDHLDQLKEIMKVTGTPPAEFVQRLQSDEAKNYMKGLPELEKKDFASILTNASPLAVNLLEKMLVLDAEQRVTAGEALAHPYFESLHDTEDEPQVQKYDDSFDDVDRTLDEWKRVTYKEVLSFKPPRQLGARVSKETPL
Particulars: at 1 µM.

Assay [2] concerns the target SRSF protein kinase 1 (Homo sapiens) (UniProt Q96SB4). To be noted: at 0.1 µM.
Assay [3] shares this target. Particulars: at 1 µM.
Assay [4] addresses Phosphatidylinositol 4,5-bisphosphate 3-kinase catalytic subunit alpha isoform (Homo sapiens) (UniProt P42336). Particulars: at 0.1 µM.
Assay [5] has the same target. Particulars: at 1 µM.
In assay [6] the target is T2, Phosphatidylinositol 4,5-bisphosphate 3-kinase catalytic subunit delta isoform (Homo sapiens) (UniProt O00329).
T2 sequence (whole entry): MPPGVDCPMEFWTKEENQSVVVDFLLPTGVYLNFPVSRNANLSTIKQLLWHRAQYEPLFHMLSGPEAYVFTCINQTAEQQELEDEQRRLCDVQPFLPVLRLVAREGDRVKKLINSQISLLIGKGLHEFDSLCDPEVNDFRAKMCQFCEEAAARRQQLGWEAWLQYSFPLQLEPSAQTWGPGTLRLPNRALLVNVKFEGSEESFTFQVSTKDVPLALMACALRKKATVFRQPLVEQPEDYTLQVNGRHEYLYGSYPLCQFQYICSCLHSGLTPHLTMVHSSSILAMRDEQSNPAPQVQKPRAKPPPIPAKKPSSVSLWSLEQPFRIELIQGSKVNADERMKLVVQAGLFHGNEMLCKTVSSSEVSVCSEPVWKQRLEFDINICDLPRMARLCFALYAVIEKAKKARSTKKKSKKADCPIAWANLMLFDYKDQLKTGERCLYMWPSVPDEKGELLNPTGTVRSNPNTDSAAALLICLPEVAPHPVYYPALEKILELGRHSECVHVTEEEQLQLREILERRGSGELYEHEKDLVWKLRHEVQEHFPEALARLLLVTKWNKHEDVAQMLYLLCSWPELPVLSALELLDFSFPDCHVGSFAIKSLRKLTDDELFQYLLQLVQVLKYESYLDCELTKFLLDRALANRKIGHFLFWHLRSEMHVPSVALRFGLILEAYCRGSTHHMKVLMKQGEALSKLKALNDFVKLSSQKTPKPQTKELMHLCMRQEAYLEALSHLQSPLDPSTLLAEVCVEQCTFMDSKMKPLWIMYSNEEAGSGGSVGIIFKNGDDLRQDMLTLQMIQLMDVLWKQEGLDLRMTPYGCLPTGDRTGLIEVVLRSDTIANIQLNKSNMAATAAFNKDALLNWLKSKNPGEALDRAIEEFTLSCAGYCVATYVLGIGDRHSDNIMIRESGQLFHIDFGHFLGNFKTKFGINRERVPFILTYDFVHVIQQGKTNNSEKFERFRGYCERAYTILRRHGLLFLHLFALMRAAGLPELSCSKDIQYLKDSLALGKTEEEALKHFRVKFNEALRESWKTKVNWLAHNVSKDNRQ
Particulars: at 0.1 µM.

The target of assay [7] is T2, Phosphatidylinositol 4,5-bisphosphate 3-kinase catalytic subunit delta isoform (Homo sapiens). Particulars: at 1 µM.
The target of assay [8] is Phosphatidylinositol 4-kinase beta (Homo sapiens) (UniProt Q9UBF8). Particulars: at 0.1 µM.
Chain of Phosphatidylinositol 4-kinase beta (Homo sapiens) (Q9UBF8 2-816 limits assumed): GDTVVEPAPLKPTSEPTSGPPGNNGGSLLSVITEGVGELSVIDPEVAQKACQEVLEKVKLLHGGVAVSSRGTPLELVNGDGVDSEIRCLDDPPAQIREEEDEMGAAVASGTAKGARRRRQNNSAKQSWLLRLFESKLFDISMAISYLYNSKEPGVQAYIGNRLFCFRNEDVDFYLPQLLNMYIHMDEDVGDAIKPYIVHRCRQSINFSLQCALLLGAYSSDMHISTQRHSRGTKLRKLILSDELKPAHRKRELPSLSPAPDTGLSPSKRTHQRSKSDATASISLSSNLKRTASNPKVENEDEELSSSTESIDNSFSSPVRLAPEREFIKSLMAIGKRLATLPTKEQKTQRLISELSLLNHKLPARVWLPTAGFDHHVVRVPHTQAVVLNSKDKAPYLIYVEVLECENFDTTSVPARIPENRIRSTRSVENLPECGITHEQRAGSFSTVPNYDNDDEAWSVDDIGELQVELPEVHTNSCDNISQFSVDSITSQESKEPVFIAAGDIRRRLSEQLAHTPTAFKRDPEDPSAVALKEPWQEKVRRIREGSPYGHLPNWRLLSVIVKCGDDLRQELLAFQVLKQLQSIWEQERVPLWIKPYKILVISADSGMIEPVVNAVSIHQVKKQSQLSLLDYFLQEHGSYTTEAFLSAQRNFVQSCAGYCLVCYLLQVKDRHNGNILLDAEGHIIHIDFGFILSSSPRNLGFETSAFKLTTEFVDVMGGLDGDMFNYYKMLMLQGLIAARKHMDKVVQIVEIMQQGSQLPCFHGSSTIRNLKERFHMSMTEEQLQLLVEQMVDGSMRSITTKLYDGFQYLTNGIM
The target is the same in assay [9]. Particulars: at 1 µM.
Assay [10] addresses Sphingosine kinase 1 (Homo sapiens) (UniProt Q9NYA1). To be noted: at 0.1 µM.
Assay [11] shares this target. To be noted: at 1 µM.
Assay [12] has as its target T3, Sphingosine kinase 2 (Homo sapiens) (UniProt Q9NRA0).
T3 sequence (whole entry): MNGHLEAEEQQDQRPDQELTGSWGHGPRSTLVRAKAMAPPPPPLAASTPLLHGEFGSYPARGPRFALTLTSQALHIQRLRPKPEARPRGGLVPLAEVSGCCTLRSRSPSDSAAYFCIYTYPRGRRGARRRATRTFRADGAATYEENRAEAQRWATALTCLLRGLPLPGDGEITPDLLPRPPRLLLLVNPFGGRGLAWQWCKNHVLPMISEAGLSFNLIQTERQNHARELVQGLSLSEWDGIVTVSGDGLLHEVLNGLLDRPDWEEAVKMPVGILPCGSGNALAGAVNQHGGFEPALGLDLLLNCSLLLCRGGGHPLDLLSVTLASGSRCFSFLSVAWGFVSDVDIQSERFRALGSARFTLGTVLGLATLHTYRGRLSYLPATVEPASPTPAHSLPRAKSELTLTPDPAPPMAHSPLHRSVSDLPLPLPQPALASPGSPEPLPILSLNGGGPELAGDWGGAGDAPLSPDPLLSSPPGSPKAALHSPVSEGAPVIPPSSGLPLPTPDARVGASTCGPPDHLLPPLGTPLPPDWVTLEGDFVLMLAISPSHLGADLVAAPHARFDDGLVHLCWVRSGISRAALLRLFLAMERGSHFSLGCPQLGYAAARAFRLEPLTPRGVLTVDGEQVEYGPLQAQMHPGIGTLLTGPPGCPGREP
Particulars: at 0.1 µM.

Assay [13] deals with T3, Sphingosine kinase 2 (Homo sapiens). To be noted: at 1 µM.
Assay [14] deals with Casein kinase II subunit alpha (Homo sapiens) (UniProt P68400). Particulars: at 0.1 µM.
Chain of Casein kinase II subunit alpha (Homo sapiens) (P68400 whole entry, looked up): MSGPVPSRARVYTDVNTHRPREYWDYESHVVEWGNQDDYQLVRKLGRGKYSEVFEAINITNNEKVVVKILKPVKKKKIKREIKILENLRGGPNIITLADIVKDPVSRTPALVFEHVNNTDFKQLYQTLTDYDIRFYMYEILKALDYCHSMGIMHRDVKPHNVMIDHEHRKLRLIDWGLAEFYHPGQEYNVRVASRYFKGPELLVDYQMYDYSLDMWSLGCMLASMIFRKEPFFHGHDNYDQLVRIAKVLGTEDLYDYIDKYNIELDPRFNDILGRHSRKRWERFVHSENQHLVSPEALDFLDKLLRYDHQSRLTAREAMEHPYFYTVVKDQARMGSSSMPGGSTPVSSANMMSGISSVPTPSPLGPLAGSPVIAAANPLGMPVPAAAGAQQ
Assay [15] shares this target. Particulars: at 1 µM.
Assay [16] concerns the target T4, Inhibitor of nuclear factor kappa-B kinase subunit alpha (Homo sapiens) (UniProt O15111).
T4 sequence (whole entry): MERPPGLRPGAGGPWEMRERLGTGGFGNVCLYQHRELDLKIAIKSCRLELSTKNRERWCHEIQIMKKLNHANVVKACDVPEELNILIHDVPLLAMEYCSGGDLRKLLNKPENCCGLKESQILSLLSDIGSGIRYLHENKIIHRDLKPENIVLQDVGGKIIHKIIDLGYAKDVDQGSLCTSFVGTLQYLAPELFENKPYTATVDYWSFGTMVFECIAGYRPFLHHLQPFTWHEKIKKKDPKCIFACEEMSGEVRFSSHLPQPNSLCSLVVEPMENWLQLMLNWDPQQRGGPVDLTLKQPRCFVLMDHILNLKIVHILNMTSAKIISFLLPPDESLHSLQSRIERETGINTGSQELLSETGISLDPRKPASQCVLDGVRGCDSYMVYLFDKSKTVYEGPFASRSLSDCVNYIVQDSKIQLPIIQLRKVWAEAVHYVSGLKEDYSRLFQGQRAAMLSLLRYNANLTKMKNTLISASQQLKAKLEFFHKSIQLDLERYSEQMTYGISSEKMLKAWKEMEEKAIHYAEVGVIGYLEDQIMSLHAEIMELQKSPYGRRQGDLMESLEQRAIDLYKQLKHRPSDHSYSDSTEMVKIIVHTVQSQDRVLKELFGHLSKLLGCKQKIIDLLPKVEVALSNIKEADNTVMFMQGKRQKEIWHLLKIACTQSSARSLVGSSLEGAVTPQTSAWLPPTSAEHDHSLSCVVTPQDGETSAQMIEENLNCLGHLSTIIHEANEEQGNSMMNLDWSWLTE
Particulars: at 0.1 µM.

Assay [17] concerns the target T4, Inhibitor of nuclear factor kappa-B kinase subunit alpha (Homo sapiens). Particulars: at 1 µM.
The target of assay [18] is T5, Inhibitor of nuclear factor kappa-B kinase subunit beta (Homo sapiens) (UniProt O14920).
T5 sequence (whole entry): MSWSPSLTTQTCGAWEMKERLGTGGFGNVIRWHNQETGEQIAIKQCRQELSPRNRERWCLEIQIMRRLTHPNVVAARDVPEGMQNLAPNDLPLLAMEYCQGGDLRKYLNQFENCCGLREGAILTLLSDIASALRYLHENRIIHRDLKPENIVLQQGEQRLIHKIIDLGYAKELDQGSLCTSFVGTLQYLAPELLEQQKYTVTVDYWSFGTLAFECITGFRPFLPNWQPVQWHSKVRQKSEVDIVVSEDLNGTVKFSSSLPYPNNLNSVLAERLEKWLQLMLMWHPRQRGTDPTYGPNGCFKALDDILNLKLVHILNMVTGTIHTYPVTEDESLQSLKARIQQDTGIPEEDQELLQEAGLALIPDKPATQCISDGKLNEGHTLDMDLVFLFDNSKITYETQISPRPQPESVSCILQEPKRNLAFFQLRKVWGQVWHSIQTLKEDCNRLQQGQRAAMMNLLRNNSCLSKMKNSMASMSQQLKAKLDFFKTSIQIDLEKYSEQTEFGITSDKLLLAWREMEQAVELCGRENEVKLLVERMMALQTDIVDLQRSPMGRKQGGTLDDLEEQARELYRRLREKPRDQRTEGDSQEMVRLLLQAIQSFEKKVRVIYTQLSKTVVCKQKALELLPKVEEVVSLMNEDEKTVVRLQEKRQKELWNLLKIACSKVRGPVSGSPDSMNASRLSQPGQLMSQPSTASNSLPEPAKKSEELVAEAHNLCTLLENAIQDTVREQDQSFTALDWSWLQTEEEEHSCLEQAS
Particulars: at 0.1 µM.

The target of assay [19] is T5, Inhibitor of nuclear factor kappa-B kinase subunit beta (Homo sapiens). To be noted: at 1 µM.
Assay [20] addresses T6, Inhibitor of nuclear factor kappa-B kinase subunit epsilon (Homo sapiens) (UniProt Q14164).
T6 sequence (whole entry): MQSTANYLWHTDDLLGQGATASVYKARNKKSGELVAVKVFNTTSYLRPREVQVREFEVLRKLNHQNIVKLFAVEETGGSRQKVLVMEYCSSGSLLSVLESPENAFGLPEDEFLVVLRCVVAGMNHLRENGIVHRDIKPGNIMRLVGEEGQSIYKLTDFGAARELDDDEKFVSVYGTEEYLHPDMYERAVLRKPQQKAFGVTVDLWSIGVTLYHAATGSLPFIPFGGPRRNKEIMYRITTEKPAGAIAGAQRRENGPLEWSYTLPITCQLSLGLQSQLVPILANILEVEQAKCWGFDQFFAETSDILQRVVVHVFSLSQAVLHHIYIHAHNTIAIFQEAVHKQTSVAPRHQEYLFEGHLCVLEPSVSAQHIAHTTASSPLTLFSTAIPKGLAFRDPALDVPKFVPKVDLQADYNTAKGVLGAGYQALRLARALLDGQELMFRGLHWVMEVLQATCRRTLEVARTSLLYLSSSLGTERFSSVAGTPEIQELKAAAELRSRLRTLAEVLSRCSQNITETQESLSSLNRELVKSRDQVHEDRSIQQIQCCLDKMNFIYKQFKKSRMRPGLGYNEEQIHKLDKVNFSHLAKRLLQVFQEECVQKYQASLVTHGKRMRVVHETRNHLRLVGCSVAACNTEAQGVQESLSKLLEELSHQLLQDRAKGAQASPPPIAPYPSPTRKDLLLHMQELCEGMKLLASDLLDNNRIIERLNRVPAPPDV
To be noted: at 0.1 µM.

The term inhibition denotes the relative decrease from the control value, in per cent.

Structures are written as SMILES.

Chain of Phosphatidylinositol 4,5-bisphosphate 3-kinase catalytic subunit alpha isoform (Homo sapiens) (P42336 whole entry, canonical isoform): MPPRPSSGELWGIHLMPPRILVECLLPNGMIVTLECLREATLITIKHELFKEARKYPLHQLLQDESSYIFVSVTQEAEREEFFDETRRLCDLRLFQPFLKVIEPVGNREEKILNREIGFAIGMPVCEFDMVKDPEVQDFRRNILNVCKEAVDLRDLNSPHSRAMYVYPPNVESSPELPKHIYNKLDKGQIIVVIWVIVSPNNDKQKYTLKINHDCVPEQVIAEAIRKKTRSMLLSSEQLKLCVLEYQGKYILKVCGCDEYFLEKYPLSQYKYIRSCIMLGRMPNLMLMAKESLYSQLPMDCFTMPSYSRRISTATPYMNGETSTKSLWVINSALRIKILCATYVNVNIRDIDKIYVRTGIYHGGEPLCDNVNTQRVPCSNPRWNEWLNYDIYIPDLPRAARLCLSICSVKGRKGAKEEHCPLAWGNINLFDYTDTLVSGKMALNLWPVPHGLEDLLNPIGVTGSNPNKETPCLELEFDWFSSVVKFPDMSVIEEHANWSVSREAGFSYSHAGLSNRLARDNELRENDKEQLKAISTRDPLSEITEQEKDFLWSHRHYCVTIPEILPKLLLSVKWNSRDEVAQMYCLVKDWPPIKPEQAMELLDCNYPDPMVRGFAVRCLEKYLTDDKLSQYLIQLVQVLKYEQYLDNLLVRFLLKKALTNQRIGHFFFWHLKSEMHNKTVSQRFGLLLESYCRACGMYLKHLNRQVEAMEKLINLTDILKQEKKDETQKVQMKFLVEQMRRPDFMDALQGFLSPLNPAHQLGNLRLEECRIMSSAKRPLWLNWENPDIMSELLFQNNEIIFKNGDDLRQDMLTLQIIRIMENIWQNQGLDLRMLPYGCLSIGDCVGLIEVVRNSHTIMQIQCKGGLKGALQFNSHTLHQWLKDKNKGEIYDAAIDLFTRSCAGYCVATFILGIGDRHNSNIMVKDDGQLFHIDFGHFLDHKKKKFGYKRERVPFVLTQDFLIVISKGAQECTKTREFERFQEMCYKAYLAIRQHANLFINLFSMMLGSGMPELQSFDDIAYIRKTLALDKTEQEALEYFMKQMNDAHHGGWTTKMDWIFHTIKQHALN
Chain of Sphingosine kinase 1 (Homo sapiens) (Q9NYA1 whole entry): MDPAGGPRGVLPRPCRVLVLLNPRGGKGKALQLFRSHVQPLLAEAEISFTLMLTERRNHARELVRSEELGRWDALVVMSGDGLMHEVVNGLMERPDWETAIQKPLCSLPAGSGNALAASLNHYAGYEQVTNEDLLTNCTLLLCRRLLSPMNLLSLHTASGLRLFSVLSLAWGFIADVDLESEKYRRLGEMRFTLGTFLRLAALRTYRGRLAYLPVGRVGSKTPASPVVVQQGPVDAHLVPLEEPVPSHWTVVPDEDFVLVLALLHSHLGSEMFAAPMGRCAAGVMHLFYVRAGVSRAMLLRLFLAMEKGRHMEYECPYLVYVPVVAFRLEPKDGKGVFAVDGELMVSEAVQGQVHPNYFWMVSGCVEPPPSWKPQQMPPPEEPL
Chain of SRSF protein kinase 1 (Homo sapiens) (Q96SB4 whole entry): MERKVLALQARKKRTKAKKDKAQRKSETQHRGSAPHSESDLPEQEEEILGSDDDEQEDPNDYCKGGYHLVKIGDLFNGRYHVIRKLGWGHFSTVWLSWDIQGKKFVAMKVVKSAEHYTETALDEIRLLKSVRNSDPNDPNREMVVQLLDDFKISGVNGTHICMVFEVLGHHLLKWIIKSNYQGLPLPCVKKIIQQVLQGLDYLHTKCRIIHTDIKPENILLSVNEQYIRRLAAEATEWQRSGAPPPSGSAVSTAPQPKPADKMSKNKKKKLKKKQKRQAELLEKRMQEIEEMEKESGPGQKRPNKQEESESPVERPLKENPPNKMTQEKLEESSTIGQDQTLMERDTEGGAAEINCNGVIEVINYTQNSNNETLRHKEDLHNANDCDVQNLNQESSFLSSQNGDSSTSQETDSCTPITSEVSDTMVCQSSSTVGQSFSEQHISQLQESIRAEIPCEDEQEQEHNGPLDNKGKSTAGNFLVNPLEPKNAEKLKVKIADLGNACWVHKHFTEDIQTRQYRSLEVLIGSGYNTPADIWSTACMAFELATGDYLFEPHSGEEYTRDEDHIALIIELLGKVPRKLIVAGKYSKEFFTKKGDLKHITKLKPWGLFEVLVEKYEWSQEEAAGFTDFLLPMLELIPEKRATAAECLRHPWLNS

With `Cc1ccc(O)cc1Nc1ccnc2ccc(S(C)(=O)=O)cc12`, the inhibition is 3.79% in assay [1]; -0.84% in assay [2]; 2.51% in assay [3]; 9.67% in assay [4]; 39.6% in assay [5]; 10.9% in assay [6]. For the same compound, the inhibition in [7] is 50.7%; in [8], -3.87%; in [9], 1.39%; in assay [10] it was 1.12%; in assay [11] it was -1.32%; in [12] it was 1.04%. For the same compound, the inhibition is 1.77% in assay [13]; 3.63% in assay [14]; 8.35% in assay [15]; 5.42% in assay [16]; 9.92% in assay [17]; 6.57% in assay [18]. Also, the inhibition in assay [19] was determined as 8.43%; in assay [20], 6.64%.

As for `NS(=O)(=O)c1cccc(-c2cc3ccncc3cc2OCc2ccccc2)c1`, the inhibition is 3.69% in assay [1]; -1.98% in assay [2]; -2.89% in assay [3]; 4.56% in assay [4]; 6.5% in [5]; 2.08% in assay [6]. Moreover, the inhibition in [7] was 5.47%; in assay [8] it was -1.89%; in assay [9], -5.37%; in assay [10] it was 0.1%; in assay [11], 0.02%; in assay [12], -1.2%. For the same compound, the inhibition in assay [13] was 0.96%; in assay [14] it was 1.61%; in assay [15], -1.22%; in assay [16], 8.21%; in assay [17] it was 10.9%; in assay [18], 7.94%. Further, the inhibition in assay [19] is 10.7%; in assay [20] it was 4.52%.

For the compound `COC(=O)c1cncc(/C=C/c2c(C)cc(O)cc2C)c1`, the inhibition worked out at 1.22% in assay [1]; 0.45% in [2]; 2.47% in assay [3]; 2.59% in [4]; 2.56% in assay [5]; 3.23% in assay [6]. Moreover, the inhibition is 2.23% in assay [7]; 2.65% in [8]; 0.11% in [9]; 2.52% in assay [10]; -4% in assay [11]; -0.39% in [12]. For the same compound, the inhibition in assay [13] is -0.47%; in assay [14], 3.51%; in assay [15], 11.9%; in assay [16], 3.28%; in [17], 5.67%; in assay [18], 4.7%. Moreover, the inhibition in [19] was found to be 7.41%; in assay [20] it was 8.93%.
